Many of the other results were omitted from the sample, so hits are more common in it than they were.
CHX counter: affects cycloheximide protein synthesis inhibition readout, counter-screen. cell reporter, cycloheximide protein synthesis inhibition counterscreen. max response, %. hit rate 12% among 300,000. AID 2314; in the data active means max response mostly above about 13%, no sharp cut-off; inactive means mostly below about 14%; further: read at 38.3 µM for the half of the compounds with a filed dose
LmPK inh: inhibitors of Leishmania mexicana pyruvate kinase. Q27686. purified LmPK, Kinase-Glo ATP luminescence, 1 h. Potency, µM (series often up to 57.5 µM), hits mostly inhibitors. hit rate 0.37% among 290,000. AID 1721
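Pyruvate kinase activity monitored as ATP production (luciferase luminescence). Conditions: 0.1 nM enzyme, 0.5 mM PEP, 0.1 mM ADP, 1 h, RT; normalized against uninhibited and no-enzyme wells.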
Tb PYK inh: T. brucei pyruvate kinase inhibition; Q57TT1; TbPYK enzyme, Kinase-Glo Plus ATP luminescence, 45 min; Potency, µM (highest dose often 76.8 µM), usual class: inhibitors; hit rate 0.12% among 410,000; further: nearly all actives have a fitted effect of over 50% in size
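ADP (130 uM final) triggers the TbPYK reaction after compound addition; incubation is 45 min at room temperature. Kinase-Glo Plus is then added and luminescence imaged. Normalized data are fitted to concentration-effect curves.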
Sm TGR inh: S. mansoni TGR enzyme inhibition; Q962Y6; Potency, µM (series often up to 114 µM), hits mostly inhibitors; purified TGR, DTNB reduction, TNB absorbance 405 nm; AID 485364; hit rate 3% among 360,000; further: nearly all actives have a fitted effect of over 60% in size
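First, TGR (20 nM dispensed) and NADPH were mixed with compound. Second, a 15 min room-temperature incubation followed. Third, further NADPH and then DTNB were added to start the reaction. Finally, TNB absorbance was monitored kinetically.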
FBPA Giardia inh: inhibitors of Giardia lamblia fructose-1,6-bisphosphate aldolase; A8B2U2; purified Giardia FBPA; Potency, µM (titrated, usually from 59.6 µM), most hits filed as inhibitors; hit rate 0.71% among 290,000; AID 2451; further: nearly all actives have a fitted effect of over 55% in size
Target sequence (A8B2U2 whole entry, looked up): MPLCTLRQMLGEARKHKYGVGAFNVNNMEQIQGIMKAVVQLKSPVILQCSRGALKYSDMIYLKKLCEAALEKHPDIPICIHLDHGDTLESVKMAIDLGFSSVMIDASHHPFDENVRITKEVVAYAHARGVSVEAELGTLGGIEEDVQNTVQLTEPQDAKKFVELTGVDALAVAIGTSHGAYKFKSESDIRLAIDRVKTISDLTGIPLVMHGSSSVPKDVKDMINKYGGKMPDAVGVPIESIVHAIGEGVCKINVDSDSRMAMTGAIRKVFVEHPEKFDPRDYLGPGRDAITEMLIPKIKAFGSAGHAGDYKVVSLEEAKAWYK
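40 nM FBPA preincubated 10 min at RT with compound (up to 57.5 uM final), then substrate plus GAPDH/TPI/NAD/arsenate coupling and diaphorase/resazurin added. Fluorescence read after 20 min at RT, 525/598 nm.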
Shiga inhibitor: Shiga toxin inhibition | Vero cells, Shiga toxin protein synthesis inhibition reporter | inhibition, % at 38.7 µM | hit rate 9.2% among 290,000 | AID 2315; in the data active means inhibition mostly above about 28%, no sharp cut-off; inactive means mostly below about 43%
Hits are given with their value; [ ] = another dose, or the depositor's remark. Unless noted, the call rests on the fitted dose curve; in most records, active means well fitted curve in the direction sought with a large enough effect; inconclusive means small, poorly fitted or top-dose-only effect, or another doubt; inactive means no such curve, though single readings can be large; an effect the other way counts as inactive or inconclusive.

`CSc1cccc(-c2nnc(NC(=O)c3cccc(N4C(=O)CCC4=O)c3)o2)c1` gave Tb PYK inh inactive and Sm TGR inh inactive.
CS(=O)(=O)N1N=C(c2ccco2)CC1c1ccccc1Cl (stereo not drawn) was read as CHX counter inactive, LmPK inh inactive, Tb PYK inh inactive, Sm TGR inh 39.8µM, FBPA Giardia inh inactive and Shiga inhibitor inactive.
`CCc1nc2oc3ccccc3c(=O)c2c(=O)n1CCOC` gave CHX counter inactive, LmPK inh inactive, Tb PYK inh inactive, Sm TGR inh inconclusive, FBPA Giardia inh inactive and Shiga inhibitor inactive.
For O=C1/C(=C\c2ccc(O)c(O)c2)N=C2CCCCCN12 the results were CHX counter 17.2, LmPK inh inactive, Tb PYK inh inactive, Sm TGR inh inconclusive, FBPA Giardia inh inconclusive and Shiga inhibitor 105.7.
For CN(CCNC(=O)c1cc2c(=O)n(C)c3ccccc3c2n1C)Cc1ccccc1 the results were CHX counter inactive, LmPK inh inactive, Tb PYK inh inactive, Sm TGR inh 28.2µM, FBPA Giardia inh inactive and Shiga inhibitor inactive.
Cc1ccc2c(c1)[C@H]1[C@H](CO2)[C@H](c2ccccc2)[C@]2(C)C(=O)Nc3cc(F)ccc3C(=O)N12 was read as Tb PYK inh inactive.
`O=C(O)CCCN1C(=O)/C(=C\c2ccc(-c3nc4ccccc4s3)o2)SC1=S` gave CHX counter inactive, LmPK inh inactive, Tb PYK inh inactive, Sm TGR inh 35µM, FBPA Giardia inh inconclusive and Shiga inhibitor inactive.
For COc1ccc(NCc2nc3ccccc3n2C)cc1 the results were CHX counter 34.6, LmPK inh inactive, Tb PYK inh inactive, Sm TGR inh inactive, FBPA Giardia inh inactive and Shiga inhibitor 66.2.
CCCCOc1ccc(C(=S)N2CCC(C(N)=O)CC2)cc1 was read as CHX counter 38, LmPK inh inactive, Tb PYK inh inactive, Sm TGR inh inactive, FBPA Giardia inh inactive and Shiga inhibitor 105.
For O=C(CP(=O)(c1ccccc1)c1ccccc1)Nn1cnnc1 the results were CHX counter 49.2, LmPK inh inactive, Tb PYK inh inactive, Sm TGR inh inactive, FBPA Giardia inh inactive and Shiga inhibitor 98.8.
For COc1ccc2oc(=N)c(C(=O)Nc3ccc(Cl)cc3)cc2c1 the results were CHX counter inactive, LmPK inh inactive, Tb PYK inh inactive, Sm TGR inh inactive and FBPA Giardia inh inactive.
For COc1cccc(Oc2ccc(C(F)(F)F)cc2NC(=O)CCc2nc3ccccc3c(=O)[nH]2)c1 the results were CHX counter 43, LmPK inh inactive, Tb PYK inh inactive, Sm TGR inh inactive and Shiga inhibitor 55.
Screening COc1cccc(CNC(=O)c2cc(COc3c(F)cccc3F)on2)c1 returned CHX counter 29, LmPK inh inactive, Tb PYK inh inactive, Sm TGR inh inactive, FBPA Giardia inh inactive and Shiga inhibitor 33.
Screening N#C/C(=C\c1ccccc1)C(=O)NC(=O)Oc1ccccc1 returned CHX counter inactive, LmPK inh inactive, Tb PYK inh inactive, Sm TGR inh inactive, FBPA Giardia inh inactive and Shiga inhibitor inactive.
Cc1cc2oc(=O)cc(CN3CCCCC3)c2cc1O was read as CHX counter 27.3, LmPK inh inactive, Tb PYK inh inactive, Sm TGR inh inactive, FBPA Giardia inh inactive and Shiga inhibitor inactive.
Screening CCn1cc(C(=O)NCc2ccccc2)c(=O)c2cc(S(=O)(=O)N3CCCCCC3)ccc21 returned Tb PYK inh inactive and Sm TGR inh inactive.
For COc1cc(NC(=O)CN2C(=O)C(c3ccc(Cl)cc3)=NC23CCCCC3)cc(OC)c1 the results were Tb PYK inh inactive and Sm TGR inh inactive.
O=C(O)C(Cc1ccccc1)N1C(=O)/C(=C/C=C/c2ccco2)SC1=S (stereo not drawn) was read as CHX counter inactive, LmPK inh inactive, Tb PYK inh inactive, Sm TGR inh 6.3µM, FBPA Giardia inh inconclusive and Shiga inhibitor inactive.
Cc1ccccc1NC(=S)Nc1cccc2cnccc12 was read as CHX counter 24, LmPK inh inactive, Tb PYK inh inactive, Sm TGR inh inconclusive, FBPA Giardia inh 2µM and Shiga inhibitor 54.
Screening O=C(CC(=O)c1ccccc1)Nc1cc(C(F)(F)F)ccc1Cl returned CHX counter 16, LmPK inh inactive, Tb PYK inh inactive, Sm TGR inh inactive, FBPA Giardia inh inactive and Shiga inhibitor inactive.
`CC(C)c1ccc(C2N3CCCN23)cc1` (stereo not drawn) gave CHX counter inactive, LmPK inh inactive, Tb PYK inh inactive, Sm TGR inh inactive, FBPA Giardia inh inactive and Shiga inhibitor inactive.
For O=C1c2cccc3cccc(c23)C(=O)N1Cc1ccccn1 the results were Tb PYK inh inactive.
For CCOC(=O)CCCc1ccc(/C(C)=N/NC(=S)NC)cc1 the results were CHX counter inactive, LmPK inh inactive, Tb PYK inh inactive, Sm TGR inh inactive, FBPA Giardia inh inactive and Shiga inhibitor inactive.
For CCOc1cc(/C=N/NC(=O)C(=O)Nc2cc(Cl)ccc2C)ccc1O the results were CHX counter inactive, LmPK inh inactive, Tb PYK inh inactive, Sm TGR inh inactive, FBPA Giardia inh inactive and Shiga inhibitor inactive.
`Cc1ccc(NC(=S)N2CCCC(c3nc4ccc(C)cc4[nH]3)C2)c(C)c1` (stereo not drawn) gave CHX counter 10.1, LmPK inh inactive, Tb PYK inh inactive, Sm TGR inh inactive, FBPA Giardia inh inactive and Shiga inhibitor inactive.
Screening COc1ccc(C2c3[nH]c4ccccc4c3CCN2C(=O)c2ccccc2C(C)=O)c(F)c1 (stereo not drawn) returned CHX counter 18, LmPK inh inactive, Tb PYK inh inactive, Sm TGR inh inactive, FBPA Giardia inh inactive and Shiga inhibitor 29.
For N=C1/C(=C\c2ccc(OCc3ccccc3)cc2)C(=O)N=C2SC(N3CCCC3)=NN12 the results were CHX counter 27.1, LmPK inh inactive, Sm TGR inh inactive, FBPA Giardia inh inactive and Shiga inhibitor 45.3.
Screening CCn1ccnc1CNC(=O)c1ccc2oc(C(C)C)nc2c1 returned CHX counter inactive, LmPK inh inactive, Tb PYK inh inactive, Sm TGR inh inactive and Shiga inhibitor inactive.
Screening COCCNC(=O)NC(=O)CN1C(=O)NC(Cc2c[nH]c3ccccc23)C1=O (stereo not drawn) returned CHX counter inactive, LmPK inh inactive, Tb PYK inh inactive, Sm TGR inh inactive, FBPA Giardia inh inactive and Shiga inhibitor inactive.
CCc1ccc(NC(=O)CSc2ccc(-c3ccco3)nn2)cc1 was read as CHX counter 17, LmPK inh inactive, Tb PYK inh inactive, Sm TGR inh 20µM, FBPA Giardia inh inactive and Shiga inhibitor inactive.
For COc1cccc(NC2=C(Cl)C(=O)OC2OC(=O)c2ccco2)c1 (stereo not drawn) the results were CHX counter inactive, LmPK inh inactive, Tb PYK inh inactive, Sm TGR inh 7.9µM, FBPA Giardia inh inactive and Shiga inhibitor inactive.
Screening COc1ccc(Cn2c(=O)c3oc4ccccc4c3n(Cc3ccccc3)c2=O)cc1 returned Tb PYK inh inactive and Sm TGR inh inactive.
COc1ccc2oc(=O)c(C(=O)Nc3ccccc3C)cc2c1 was read as CHX counter 34.1, LmPK inh inactive, Tb PYK inh inconclusive, Sm TGR inh inactive and FBPA Giardia inh inactive.
